# ± gives the standard deviation of the averaged measurements. Targets with the largest changes are over-represented here; the source holds about 6,200 in all.
# Compound: Nc1ncnc2c1ncn2[C@@H]1O[C@H](COP(=O)(O)OP(=O)(O)NP(=O)(O)O)[C@@H](O)[C@H]1O [adenylyl imidodiphosphate]
# Assay: NP40-soluble protein abundance relative to vehicle (solubility fold change) (ratio); higher = more soluble protein in presence of AMP-PNP
# Outline: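 Values are fold changes against the detergent-processed vehicle, based on vsn-normalised intensities. Jurkat crude lysate was treated at eight concentrations from 0.1 to 10 mM (10 min at room temperature, then 3 min at 37 °C), solubilised with 0.8% NP40 and benzonase, ultracentrifuged and analysed by TMT-labelled LC-MS/MS over three independent experiments.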
# Chain of UniProt P54136 (P54136 whole entry): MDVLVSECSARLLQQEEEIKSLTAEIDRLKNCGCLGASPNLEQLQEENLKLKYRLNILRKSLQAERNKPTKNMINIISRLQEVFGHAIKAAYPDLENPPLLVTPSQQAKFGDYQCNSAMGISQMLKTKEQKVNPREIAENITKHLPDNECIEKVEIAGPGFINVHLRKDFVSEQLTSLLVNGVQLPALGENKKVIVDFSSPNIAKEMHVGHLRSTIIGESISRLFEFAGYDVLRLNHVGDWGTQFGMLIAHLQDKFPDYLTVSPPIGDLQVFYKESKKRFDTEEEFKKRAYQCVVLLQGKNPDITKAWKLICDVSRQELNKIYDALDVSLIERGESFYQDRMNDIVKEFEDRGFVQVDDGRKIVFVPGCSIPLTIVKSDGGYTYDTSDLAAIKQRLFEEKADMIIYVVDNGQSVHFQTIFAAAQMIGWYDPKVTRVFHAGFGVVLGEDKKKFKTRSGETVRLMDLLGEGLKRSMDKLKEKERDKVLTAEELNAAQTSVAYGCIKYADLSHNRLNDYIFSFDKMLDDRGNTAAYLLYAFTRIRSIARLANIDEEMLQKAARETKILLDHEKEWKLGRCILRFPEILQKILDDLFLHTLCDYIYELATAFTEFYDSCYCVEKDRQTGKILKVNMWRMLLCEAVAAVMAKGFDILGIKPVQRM
# Chain of UniProt P14649 (P14649 whole entry): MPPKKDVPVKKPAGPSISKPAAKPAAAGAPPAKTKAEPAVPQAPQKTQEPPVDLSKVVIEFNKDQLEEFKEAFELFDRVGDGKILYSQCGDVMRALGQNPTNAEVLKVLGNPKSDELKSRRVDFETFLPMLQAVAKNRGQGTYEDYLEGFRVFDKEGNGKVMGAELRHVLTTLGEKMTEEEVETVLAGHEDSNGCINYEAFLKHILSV
# Chain of UniProt Q13107 (Q13107 whole entry): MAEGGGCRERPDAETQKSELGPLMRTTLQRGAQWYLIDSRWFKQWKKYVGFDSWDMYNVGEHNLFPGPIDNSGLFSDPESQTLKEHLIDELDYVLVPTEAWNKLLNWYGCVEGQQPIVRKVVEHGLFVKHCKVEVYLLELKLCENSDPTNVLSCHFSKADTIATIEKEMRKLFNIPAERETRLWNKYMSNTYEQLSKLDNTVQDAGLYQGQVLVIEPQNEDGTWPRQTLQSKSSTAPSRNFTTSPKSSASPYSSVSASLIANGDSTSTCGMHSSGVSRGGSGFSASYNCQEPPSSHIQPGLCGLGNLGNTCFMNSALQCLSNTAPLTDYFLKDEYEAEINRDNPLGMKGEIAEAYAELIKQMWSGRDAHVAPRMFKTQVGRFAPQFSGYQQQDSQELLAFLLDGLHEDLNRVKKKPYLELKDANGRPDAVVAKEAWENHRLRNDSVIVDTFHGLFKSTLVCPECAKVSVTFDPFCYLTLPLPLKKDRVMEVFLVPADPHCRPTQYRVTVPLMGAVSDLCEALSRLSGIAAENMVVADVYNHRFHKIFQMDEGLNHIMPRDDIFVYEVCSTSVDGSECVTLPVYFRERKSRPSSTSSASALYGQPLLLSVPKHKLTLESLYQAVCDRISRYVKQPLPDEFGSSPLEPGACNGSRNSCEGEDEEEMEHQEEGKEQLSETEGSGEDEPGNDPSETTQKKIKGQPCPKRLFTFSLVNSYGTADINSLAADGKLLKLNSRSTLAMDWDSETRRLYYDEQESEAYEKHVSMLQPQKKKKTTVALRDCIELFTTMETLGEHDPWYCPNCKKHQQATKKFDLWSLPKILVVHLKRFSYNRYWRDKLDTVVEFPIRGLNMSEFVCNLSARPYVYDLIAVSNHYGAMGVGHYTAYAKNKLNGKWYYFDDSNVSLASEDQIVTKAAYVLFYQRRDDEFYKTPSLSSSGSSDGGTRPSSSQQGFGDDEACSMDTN
# Chain of UniProt P10619 (P10619 whole entry, one chain of several): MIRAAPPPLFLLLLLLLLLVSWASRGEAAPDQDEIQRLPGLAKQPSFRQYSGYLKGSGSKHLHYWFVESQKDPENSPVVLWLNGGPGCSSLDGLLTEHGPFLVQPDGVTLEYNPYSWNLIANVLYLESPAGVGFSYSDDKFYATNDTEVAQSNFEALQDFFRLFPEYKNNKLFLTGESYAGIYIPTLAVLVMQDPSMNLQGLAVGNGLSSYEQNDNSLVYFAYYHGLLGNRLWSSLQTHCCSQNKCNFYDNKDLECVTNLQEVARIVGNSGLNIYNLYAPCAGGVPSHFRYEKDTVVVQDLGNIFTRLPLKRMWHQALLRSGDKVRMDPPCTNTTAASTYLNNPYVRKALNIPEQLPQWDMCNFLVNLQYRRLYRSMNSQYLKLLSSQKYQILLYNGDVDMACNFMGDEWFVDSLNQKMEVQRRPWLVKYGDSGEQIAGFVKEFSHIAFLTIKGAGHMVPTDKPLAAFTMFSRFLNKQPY
# Chain of UniProt P54619 (P54619 whole entry): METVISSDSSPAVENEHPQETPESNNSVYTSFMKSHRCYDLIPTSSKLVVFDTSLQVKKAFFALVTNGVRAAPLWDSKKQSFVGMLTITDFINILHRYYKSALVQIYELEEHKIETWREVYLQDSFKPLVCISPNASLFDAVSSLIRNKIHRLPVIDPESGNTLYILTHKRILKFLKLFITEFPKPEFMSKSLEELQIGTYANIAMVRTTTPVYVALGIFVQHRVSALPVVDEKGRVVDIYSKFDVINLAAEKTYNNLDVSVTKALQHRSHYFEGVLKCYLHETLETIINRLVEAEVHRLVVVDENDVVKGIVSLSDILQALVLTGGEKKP
# Chain of UniProt P11166 (P11166 whole entry): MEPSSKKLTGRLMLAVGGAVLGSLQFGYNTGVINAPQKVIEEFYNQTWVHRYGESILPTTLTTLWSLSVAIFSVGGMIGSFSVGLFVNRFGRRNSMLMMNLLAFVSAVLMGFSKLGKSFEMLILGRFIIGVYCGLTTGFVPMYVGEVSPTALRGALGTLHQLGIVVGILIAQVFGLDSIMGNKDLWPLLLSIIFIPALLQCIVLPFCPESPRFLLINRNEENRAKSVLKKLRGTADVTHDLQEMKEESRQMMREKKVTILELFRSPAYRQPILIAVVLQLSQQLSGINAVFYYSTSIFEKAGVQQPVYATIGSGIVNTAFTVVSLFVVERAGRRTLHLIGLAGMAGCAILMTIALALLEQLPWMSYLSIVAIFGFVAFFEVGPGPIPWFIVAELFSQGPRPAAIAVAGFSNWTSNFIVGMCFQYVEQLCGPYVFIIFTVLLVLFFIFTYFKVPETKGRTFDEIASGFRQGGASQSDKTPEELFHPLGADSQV
# Chain of UniProt O95630 (O95630 whole entry): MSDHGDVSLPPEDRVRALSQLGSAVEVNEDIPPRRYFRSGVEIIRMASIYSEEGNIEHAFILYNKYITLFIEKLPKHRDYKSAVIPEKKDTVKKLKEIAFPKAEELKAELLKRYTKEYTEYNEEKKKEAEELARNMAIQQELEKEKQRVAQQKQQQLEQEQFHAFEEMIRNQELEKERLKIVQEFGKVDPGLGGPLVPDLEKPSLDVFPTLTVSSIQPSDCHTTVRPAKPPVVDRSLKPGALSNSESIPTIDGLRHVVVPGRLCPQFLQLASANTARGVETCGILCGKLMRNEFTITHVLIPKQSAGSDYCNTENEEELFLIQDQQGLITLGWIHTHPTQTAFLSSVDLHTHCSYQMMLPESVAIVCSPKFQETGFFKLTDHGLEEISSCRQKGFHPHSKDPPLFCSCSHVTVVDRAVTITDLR
# Chain of UniProt P78540 (P78540 whole entry): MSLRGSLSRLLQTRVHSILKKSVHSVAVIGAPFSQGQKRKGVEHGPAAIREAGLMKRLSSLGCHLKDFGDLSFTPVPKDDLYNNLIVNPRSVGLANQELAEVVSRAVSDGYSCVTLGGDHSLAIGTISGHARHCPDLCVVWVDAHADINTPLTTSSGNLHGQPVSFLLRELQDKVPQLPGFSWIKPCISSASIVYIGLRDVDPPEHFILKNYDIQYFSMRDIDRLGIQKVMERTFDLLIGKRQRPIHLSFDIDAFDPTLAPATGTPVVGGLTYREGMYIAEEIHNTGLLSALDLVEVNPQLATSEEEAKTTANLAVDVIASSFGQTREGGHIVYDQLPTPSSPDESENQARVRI
# Chain of UniProt P16383 (P16383 whole entry): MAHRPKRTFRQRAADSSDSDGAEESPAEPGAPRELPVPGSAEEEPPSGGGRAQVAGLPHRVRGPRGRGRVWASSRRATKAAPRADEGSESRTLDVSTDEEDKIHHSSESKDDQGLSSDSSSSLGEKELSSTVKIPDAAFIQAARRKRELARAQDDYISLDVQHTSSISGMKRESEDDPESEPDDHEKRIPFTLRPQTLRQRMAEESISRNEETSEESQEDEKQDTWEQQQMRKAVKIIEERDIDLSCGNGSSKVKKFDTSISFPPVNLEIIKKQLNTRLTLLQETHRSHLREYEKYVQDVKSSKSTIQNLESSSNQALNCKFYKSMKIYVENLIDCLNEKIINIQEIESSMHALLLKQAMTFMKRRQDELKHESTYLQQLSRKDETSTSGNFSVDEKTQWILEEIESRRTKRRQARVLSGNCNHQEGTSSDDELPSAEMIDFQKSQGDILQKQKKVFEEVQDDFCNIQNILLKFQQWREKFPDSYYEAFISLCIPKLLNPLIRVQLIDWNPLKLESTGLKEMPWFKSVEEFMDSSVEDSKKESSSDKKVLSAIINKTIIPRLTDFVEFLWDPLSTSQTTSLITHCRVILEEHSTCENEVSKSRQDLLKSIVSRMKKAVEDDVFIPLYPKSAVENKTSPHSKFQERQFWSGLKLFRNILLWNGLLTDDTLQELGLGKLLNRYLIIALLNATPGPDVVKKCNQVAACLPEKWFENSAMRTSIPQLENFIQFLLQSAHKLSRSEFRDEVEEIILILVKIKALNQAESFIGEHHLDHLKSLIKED
# Chain of UniProt P67936 (P67936 whole entry): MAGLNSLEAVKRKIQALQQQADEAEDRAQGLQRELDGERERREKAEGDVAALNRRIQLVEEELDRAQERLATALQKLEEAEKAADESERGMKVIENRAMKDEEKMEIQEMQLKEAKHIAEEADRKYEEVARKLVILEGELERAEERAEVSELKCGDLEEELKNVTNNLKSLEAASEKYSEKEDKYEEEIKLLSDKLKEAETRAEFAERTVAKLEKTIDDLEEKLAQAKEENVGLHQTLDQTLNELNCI
Target,NP40-soluble protein abundance (concentration: 1mM),NP40-soluble protein abundance (concentration: 2mM),NP40-soluble protein abundance (concentration: 4mM),NP40-soluble protein abundance (concentration: 6mM),NP40-soluble protein abundance (concentration: 8mM),NP40-soluble protein abundance (concentration: 10mM)
COX6B1 (UniProt P14854),0.864 ± 0.041,0.926 ± 0.032,0.916 ± 0.063,0.86 ± 0.055,0.821 ± 0.016,0.839 ± 0.019
UniProt P56282|P56282-3|P56282-2,0.973 ± 0.03,0.933 ± 0.065,0.968 ± 0.026,0.952 ± 0.036,0.942 ± 0.041,0.951 ± 0.045
RPS3A (UniProt P61247),0.96 ± 0.052,0.931 ± 0.044,0.918 ± 0.11,0.895 ± 0.081,0.83 ± 0.057,0.947 ± 0.11
CLPX (UniProt O76031),0.957 ± 0.062,0.969 ± 0.062,0.955 ± 0.074,0.909 ± 0.08,0.886 ± 0.074,0.923 ± 0.078
PYGB (UniProt P11216),1.06 ± 0.1,1.09 ± 0.15,1.35 ± 0.14,1.43 ± 0.17,1.54 ± 0.24,1.47 ± 0.24
SLC2A1 (UniProt P11166),1.015 ± 0.005,0.999 ± 0.042,1.02 ± 0.055,0.998 ± 0.029,1.01 ± 0.032,1.01 ± 0.053
SSR4 (UniProt P51571),0.998 ± 0.014,0.961 ± 0.064,0.988 ± 0.019,0.977 ± 0.027,0.998 ± 0.011,0.981 ± 0.037
NCKAP1L (UniProt P55160),0.975 ± 0.021,0.905 ± 0.085,0.955 ± 0.027,0.955 ± 0.072,0.975 ± 0.046,0.914 ± 0.037
UniProt P42285,1.006 ± 0.0056,0.982 ± 0.062,1.07 ± 0.033,1.1 ± 0.036,1.14 ± 0.068,1.13 ± 0.089
UniProt P01112,1.06 ± 0.026,1.04 ± 0.016,1.03 ± 0.021,1 ± 0.062,1.06 ± 0.021,1.01 ± 0.025
UniProt P18859|P18859-2|A8MUH2,0.948 ± 0.053,0.899 ± 0.032,0.867 ± 0.062,0.834 ± 0.05,0.825 ± 0.063,0.857 ± 0.026
SUB1 (UniProt P53999),0.923 ± 0.049,1 ± 0.19,0.916 ± 0.088,1 ± 0.089,0.997 ± 0.043,1.02 ± 0.11
UniProt P54136|P54136-2,0.957 ± 0.051,0.888 ± 0.14,0.92 ± 0.1,0.92 ± 0.097,0.945 ± 0.13,0.894 ± 0.16
ARG2 (UniProt P78540),0.983 ± 0.026,1.02 ± 0.033,1.02 ± 0.033,1.01 ± 0.027,0.997 ± 0.019,0.985 ± 0.038
UniProt P10619|P10619-2|X6R5C5|X6R8A1,0.979 ± 0.018,0.987 ± 0.086,0.984 ± 0.044,1.05 ± 0.11,1.06 ± 0.083,1.07 ± 0.13
SDHB (UniProt P21912),0.976 ± 0.045,1 ± 0.056,0.987 ± 0.063,1.03 ± 0.079,1.02 ± 0.075,1.04 ± 0.052
UniProt P16083|Q5TD07,1.02 ± 0.02,0.982 ± 0.074,0.988 ± 0.034,0.991 ± 0.02,0.993 ± 0.04,0.982 ± 0.052
UniProt P60866|P60866-2,0.932 ± 0.061,0.906 ± 0.058,0.883 ± 0.13,0.91 ± 0.04,0.889 ± 0.043,0.929 ± 0.13
USP4 (UniProt Q13107),1 ± 0.018,0.967 ± 0.044,1 ± 0.046,0.97 ± 0.042,0.975 ± 0.039,0.942 ± 0.038
UniProt P13807|P13807-2,0.947 ± 0.11,0.922 ± 0.065,0.895 ± 0.096,0.867 ± 0.14,0.876 ± 0.098,0.863 ± 0.16
POLR3D (UniProt P05423),0.982 ± 0.017,1.01 ± 0.02,0.993 ± 0.035,0.961 ± 0.041,0.971 ± 0.037,0.998 ± 0.065

Target,NP40-soluble protein abundance (concentration: 1mM),NP40-soluble protein abundance (concentration: 2mM),NP40-soluble protein abundance (concentration: 4mM),NP40-soluble protein abundance (concentration: 6mM),NP40-soluble protein abundance (concentration: 8mM),NP40-soluble protein abundance (concentration: 10mM)
RBM5 (UniProt P52756),1.05 ± 0.026,1.072 ± 0.0062,1.09 ± 0.038,1.06 ± 0.071,1.06 ± 0.061,1.1 ± 0.071
P0DN76|Q01081 (UniProt Q01081+P0DN76),1.04 ± 0.065,1.06 ± 0.083,1.12 ± 0.05,1.29 ± 0.099,1.47 ± 0.18,1.51 ± 0.18
UniProt P17096|P17096-2,1.01 ± 0.076,1.19 ± 0.19,1.12 ± 0.047,1.29 ± 0.057,1.31 ± 0.088,1.74 ± 0.29
UniProt P11388|P11388-2|P11388-3|P11388-4,1.66 ± 0.082,1.72 ± 0.05,1.82 ± 0.16,1.98 ± 0.14,2.04 ± 0.24,2.13 ± 0.27
TPM4 (UniProt P67936),1.21 ± 0.19,1.42 ± 0.15,1.27 ± 0.3,1.35 ± 0.3,1.44 ± 0.047,1.24 ± 0.16
UniProt P15170-2|P15170-3|H3BSV8,0.993 ± 0.025,0.955 ± 0.035,0.96 ± 0.01,0.995 ± 0.012,0.964 ± 0.014,0.968 ± 0.043
NAA20 (UniProt P61599),0.999 ± 0.039,0.9558 ± 0.0052,0.991 ± 0.022,0.973 ± 0.01,1.026 ± 0.0096,0.9551 ± 0.001
FBL (UniProt P22087),1.02 ± 0.046,1.027 ± 0.003,1.1 ± 0.051,1.22 ± 0.092,1.37 ± 0.12,1.48 ± 0.25
DNAJC3 (UniProt Q13217),0.978 ± 0.031,0.9648 ± 0.0063,0.973 ± 0.011,1.01 ± 0.014,0.985 ± 0.021,0.999 ± 0.022
UniProt Q02880|Q02880-2,1.56 ± 0.036,1.63 ± 0.041,1.77 ± 0.12,1.88 ± 0.19,1.95 ± 0.18,2.01 ± 0.25
MYL6B (UniProt P14649),1.02 ± 0.042,1.1 ± 0.053,1.01 ± 0.034,0.987 ± 0.051,0.925 ± 0.041,0.962 ± 0.019
STAMBP (UniProt O95630),1.02 ± 0.02,0.993 ± 0.012,0.995 ± 0.03,0.984 ± 0.018,0.964 ± 0.033,0.948 ± 0.06
UniProt O96028|O96028-3|O96028-5,1.08 ± 0.034,1.16 ± 0.026,1.23 ± 0.033,1.32 ± 0.044,1.35 ± 0.03,1.47 ± 0.059
PSMC4 (UniProt P43686),0.906 ± 0.041,0.921 ± 0.06,0.885 ± 0.08,0.871 ± 0.079,0.866 ± 0.082,0.859 ± 0.1
UniProt P16383|P16383-2,1.05 ± 0.038,1.09 ± 0.044,1.101 ± 0.0092,1.08 ± 0.03,1.07 ± 0.033,1.097 ± 0.0024
ALDH4A1 (UniProt P30038),0.99 ± 0.028,1.02 ± 0.016,0.977 ± 0.033,0.975 ± 0.023,0.938 ± 0.013,0.954 ± 0.02
UniProt P54619|P54619-3|P54619-2,0.993 ± 0.015,0.871 ± 0.092,0.964 ± 0.035,0.943 ± 0.025,1.01 ± 0.02,0.905 ± 0.045
HSD17B4 (UniProt P51659),1.01 ± 0.034,0.967 ± 0.026,1.04 ± 0.041,1.09 ± 0.058,1.12 ± 0.033,1.1 ± 0.034
UniProt P62805,0.903 ± 0.073,0.951 ± 0.018,0.964 ± 0.046,1.12 ± 0.18,1.25 ± 0.16,1.52 ± 0.25
USP8 (UniProt P40818),1.036 ± 0.0058,1.05 ± 0.033,1.048 ± 0.0058,0.997 ± 0.015,0.996 ± 0.042,1.01 ± 0.033
UniProt P51608-2|P51608|A0A087WXF0,1.04 ± 0.023,1.06 ± 0.016,1.04 ± 0.046,1.07 ± 0.019,1.07 ± 0.028,1.15 ± 0.042

# From the supplement of paper PMC6411743
